Screening data from PubChem.
A selection: hits, their analogues and other compounds. The true share with any hit is near 4%.
TWEAK-Fn14 inh: inhibitors of TWEAK-Fn14 signaling, primary screen, luciferase reporter cells, uHTS; inhibition, % at 10 µM; TWEAK-stimulated Fn14 reporter cells, luciferase luminescence, 8 h; 2% of 360,000 active; in the data active = inhibition above about 50%
KKLEB cytotox: cytotoxicity in KKLEB CF airway cells, primary screen, cytotoxicity control for CF NF-kB inhibitor project, cell-based, uHTS, fluorescence assay plates; KKLEB CF airway cells viability, ATPlite luminescence, overnight; stronger effect = lower value; cells stimulated with P. aeruginosa culture filtrate; activity change (cytotoxicity), % at 5 µM; 0.36% of 360,000 active; AID 602141, 2011;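 active = corrected activity change at or below -50% at 5 µM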
TROY signal inh: inhibitors of TROY-driven NF-kB signaling, primary screen, Q293 LMP1-TROYcd cells, NF-kB luciferase, uHTS; Q293 LMP1-TROYcd NF-kB luciferase reporter, 4 h; inhibition, % at 10 µM; 0.98% of 360,000 active; AID 1347056, 2019;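 active = compounds whose plate-normalised and pattern-corrected inhibition of the luciferase reporter signal at the single screening dose is 50% or more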
CF NFkB inh: inhibitors of PAF-induced NF-kB signaling, primary screen, cell-based, GFP fluorescence, uHTS; KKLEB NF-kB-GFP reporter, GFP fluorescence overnight; inhibition, % at 5 µM; 0.86% of 360,000 active;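 active = at least 50% inhibition at 5 µM, scaled per plate between neutral and stimulator controls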;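 also: PAF is a Pseudomonas aeruginosa culture filtrate used as stimulus; plate controls were PAF-stimulated DMSO wells for no effect and unstimulated DMSO wells for full effect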
HIF-2a block: HIF-2a reporter inhibitors, primary screen, luminescence, 786-0 RCC cells. 0.72% of 360,000 active. inhibition, % at 18.8 µM. 786-0 RCC cells HIF-2a reporter, luciferase luminescence, overnight;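 active = inhibition of the luminescence signal of 40% or more relative to plate controls, in a single-dose primary screen at 18.75 µM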
Peg3 prom inh: Peg3 promoter-driven luciferase inhibitors, primary screen, cell-based, HeLa, luciferase luminescence | HeLa PEG-Prom luciferase reporter, overnight | inhibition, % at 20 µM | AID 588405, 2011 | 1.7% of 360,000 active;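 active = inhibition of at least 50% at 20 µM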
CF NFkB inh conf: inhibitors of PAF-induced NF-kB signaling, retest, confirmation, cell-based, GFP fluorescence, single concentration; AID 602472, 2012; shares compounds with CF NFkB inh; KKLEB CF airway cells, overnight; 64% of 1,300 active; inhibition, % at 5 µM; in the data active = inhibition above about 40%;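 also: stimulus PAF is a Pseudomonas aeruginosa filtrate and not platelet activating factor; plate controls were DMSO wells with stimulus for no effect and unstimulated DMSO wells for full effect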
Mdm2-MdmX confirm: retested Mdm2-MdmX interaction blockers, confirmation, cell-based, luminescence, single concentration, set 2 | 99% of 740 active | SaOS-2 split-luciferase Mdm2/MdmX complementation | shares compounds with HIF-2a block | inhibition, % at 8 µM;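 active = mean inhibition of the luminescence signal across two replicates at or above 26 percent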
Target sequence (O15151 whole entry, looked up): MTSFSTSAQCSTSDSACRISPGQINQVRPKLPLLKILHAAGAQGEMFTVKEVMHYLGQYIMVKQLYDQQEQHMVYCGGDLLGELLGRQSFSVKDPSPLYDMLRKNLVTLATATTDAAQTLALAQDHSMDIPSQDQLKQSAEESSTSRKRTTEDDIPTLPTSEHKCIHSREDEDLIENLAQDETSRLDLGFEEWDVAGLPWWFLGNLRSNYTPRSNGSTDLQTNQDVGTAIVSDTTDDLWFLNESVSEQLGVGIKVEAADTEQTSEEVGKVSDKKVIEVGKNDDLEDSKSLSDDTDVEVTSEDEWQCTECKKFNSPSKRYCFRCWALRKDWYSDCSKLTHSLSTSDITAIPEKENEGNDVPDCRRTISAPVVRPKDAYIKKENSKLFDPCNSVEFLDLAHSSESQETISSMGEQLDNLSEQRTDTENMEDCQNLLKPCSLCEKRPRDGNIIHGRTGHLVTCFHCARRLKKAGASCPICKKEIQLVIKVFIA
Target sequence (Q00987 whole entry, looked up): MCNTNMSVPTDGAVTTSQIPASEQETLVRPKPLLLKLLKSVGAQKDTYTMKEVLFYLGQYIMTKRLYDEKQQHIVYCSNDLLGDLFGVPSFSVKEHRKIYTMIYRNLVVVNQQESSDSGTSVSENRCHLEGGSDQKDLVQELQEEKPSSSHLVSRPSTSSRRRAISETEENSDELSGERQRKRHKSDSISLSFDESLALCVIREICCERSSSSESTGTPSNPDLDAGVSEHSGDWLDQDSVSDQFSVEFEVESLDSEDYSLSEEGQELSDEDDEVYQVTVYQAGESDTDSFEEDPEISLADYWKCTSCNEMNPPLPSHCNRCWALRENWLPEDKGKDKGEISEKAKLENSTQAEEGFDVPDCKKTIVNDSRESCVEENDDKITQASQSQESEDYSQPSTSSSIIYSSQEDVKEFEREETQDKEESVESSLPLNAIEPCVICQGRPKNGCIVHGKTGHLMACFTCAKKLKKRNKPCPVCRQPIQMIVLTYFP
HIF-2a conf: HIF-2a reporter inhibitor retest, confirmation, luminescence, 786-0 RCC cells. shares compounds with HIF-2a block. HIF-2a luciferase reporter luminescence, overnight. 56% of 1,800 active. inhibition, % at 18.8 µM. AID 651580, 2012;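 active = mean inhibition across four replicates of at least 40 percent at the single tested concentration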
HIF-1a cs: HIF-1a luciferase reporter signal reduction – MiaPaCa-2 cells, single concentration, counter-screen for HIF-2a inhibitor project, confirmation | shares compounds with HIF-2a block | MiaPaCa-2 HIF-1a luciferase reporter, desferoxamine, overnight | inhibition, % at 18.8 µM | 72% of 1,800 active | AID 651589, 2012;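 active = mean inhibition of the reporter signal across four replicates at the single tested dose of 50% or more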
Numbers without * were called inactive; . = no result shown.

SMILES | TWEAK-Fn14 inh | KKLEB cytotox | TROY signal inh | CF NFkB inh | HIF-2a block | Peg3 prom inh | CF NFkB inh conf | HIF-2a conf | HIF-1a cs | others
CCOC(=O)C1CCCN(C(=O)c2cc(C)oc2C)CC1 (stereo not given) | 3 | -12 | 8 | -1 | 12 | -6 | . | . | .
CCc1cc(SC#N)cc(C)c1NC(=O)CCl | 26 | -48 | 9 | 66* | 46* | -87 | 54* | 47* | 62*
CC(C)CNC(=O)c1coc(=O)c(Br)c1 | 48 | -12 | 4 | 74* | 70* | 74* | 95* | -12 | 52*
O=C(CSc1ccccn1)Nc1nonc1[N+](=O)[O-] | 69* | -15 | 68* | 88* | 47* | 104* | 1 | 23 | -34
CN1CCN(S(=O)(=O)c2ccc(Sc3nnnn3-c3ccccc3)c([N+](=O)[O-])c2)CC1 | 100* | -30 | 40 | 88* | 67* | 91* | 64* | 39 | 100* | Mdm2-MdmX confirm=102*
C/C(=N/NC(=O)c1cc(-c2cccc([N+](=O)[O-])c2)n[nH]1)c1cccc(O)c1 | -33 | -12 | -12 | 57* | 14 | 12 | 37 | . | .
CC(C)NCCCCOc1ccc(Br)cc1Cl | -16 | -27 | -3 | 4 | 6 | 4 | . | . | .
BrC(=C\c1ccccc1)/C=N/n1cnnc1 | 72* | -10 | 16 | 58* | 61* | 111* | -77 | 23 | 97*
Cc1ccccc1N1Cc2ccccc2C1=O | 2 | 9 | 19 | -21 | -7 | 2 | . | . | .
CS(=O)(=O)c1ncc(Cl)c(C(=O)Nc2ccc(OC(F)F)cc2)n1 | 70* | -37 | 57* | 90* | 92* | 102* | 88* | 98* | 100* | Mdm2-MdmX confirm=103*
O=C(NCCC1=CCCCC1)c1coc(=O)c(Br)c1 | 92* | 11 | 9 | 85* | 65* | 81* | 93* | -10 | 64*
Nc1ccc(S(=O)(=O)N2CCC(Cc3ccccc3)CC2)cc1 | -3 | -2 | -2 | 0 | 19 | 9 | . | . | .
CCCCOc1ccc(C(=O)Oc2cccnc2)cc1 | -28 | 1 | -15 | -16 | -7 | -8 | . | . | .
CCc1ccc(Nc2n[n+](-c3ccccc3)c(-c3c(Cl)cccc3Cl)s2)cc1 | 52* | -42 | 59* | 52* | -57 | 97* | 88* | . | . | Mdm2-MdmX confirm=101*
CCOC(=O)c1nc(S(C)(=O)=O)ncc1Cl | 14 | -4 | 21 | 69* | 46* | 105* | -14 | -3 | 6
Cc1nnnn1/C(=C\c1ccccc1)C(=O)OCC(=O)Nc1cccc(S(=O)(=O)N(C)C)c1 | 72* | -16 | 26 | 63* | 42* | 106* | -51 | 79* | 22
COc1ccc(CCNC(=O)c2cc3c(=O)n4ccccc4nc3n(C3CCCCC3)c2=N)cc1OC | -23 | -1 | -6 | 13 | 7 | 34 | . | . | .
C=C1C(=O)C23C(O)C1CCC2C12COC3(O)C(O)C1C(C)(C)CCC2O (stereo not given) | 75* | -48 | 47 | 82* | 95* | 94* | 70* | 94* | 105*
Cc1cccc(N2CCN(C(=O)c3[nH]c(C(F)(F)F)nc3-c3ccccc3)CC2)c1C | -12 | -22 | 15 | 50* | 9 | -7 | 87* | . | .
CN(Cc1ccccc1)C(=O)NC1CCCCC1 | 9 | -7 | -10 | 0 | -6 | -2 | . | . | .
Cc1nn(-c2ccccc2)c(Cl)c1C(=O)N1CCN(c2ncnc3c2cnn3-c2ccccc2)CC1 | 106* | -17 | 85* | 63* | 12 | 114* | 73* | . | . | Mdm2-MdmX confirm=100*
Cc1c(C(=O)OC2CCCC2)[nH]c2c1C(=O)CC(c1ccco1)C2 (stereo not given) | 29 | -31 | 17 | 50* | -47 | -26 | 82* | . | .
N#CC1=C(Nc2ccccc2Cl)SC2(CCCC2)NC1=O | -7 | -19 | -23 | -10 | 20 | -12 | . | . | .
COC(=O)C1=CN(c2ccc(OC)cc2OC)C(N)=C(C#N)C1c1cccc([N+](=O)[O-])c1 (stereo not given) | . | . | . | . | -48 | . | . | . | .
COc1cccc(CNCCNC(=O)c2nonc2N)c1 | 9 | -6 | 12 | 0 | 5 | -4 | . | . | .
SMILES | TWEAK-Fn14 inh | KKLEB cytotox | TROY signal inh | CF NFkB inh | HIF-2a block | Peg3 prom inh | CF NFkB inh conf | HIF-2a conf | HIF-1a cs | others
Cn1c(Sc2ccc(Cl)cc2)c(C=O)c2ccccc21 | 80* | -29 | 55* | 76* | 26 | 54* | 81* | . | . | Mdm2-MdmX confirm=92*
CCOC(=O)C(=Cc1ccc(-n2cncn2)cc1)C(=O)OCC | 101* | -8 | 63* | 75* | 94* | 104* | 22 | 90* | 106*
CC1=CC(C)(C)Nc2ccc(OC(=O)CN3C(=O)c4ccccc4C3=O)cc21 | 89* | 1 | 33 | 51* | 88* | 102* | -71 | 88* | 96*
O=C(Nc1ccc(S(=O)(=O)N2CCCCCC2)cc1)c1[nH]ncc1[N+](=O)[O-] | -19 | -12 | -37 | 70* | 40* | -21 | -49 | 74* | 88*
Cc1ccc2[nH]cc(C(=O)CCl)c2c1 | -9 | -19 | -6 | 60* | 16 | 108* | 86* | . | . | Mdm2-MdmX confirm=103*
Cc1ccc(OCc2nn3c(-c4ccco4)nnc3s2)cc1 | -22 | 6 | -23 | -6 | -59 | -47 | . | . | .
COc1ccc(O)c(-c2c(-c3ccc(Cl)cc3)n[nH]c2C)c1 | 20 | -4 | 7 | 10 | 20 | 8 | . | . | .
COc1ccc(NC(=O)/C(C#N)=C\c2ccc(Br)o2)cc1 | -5 | -5 | -67 | 1 | -146 | -114 | . | . | .
